Measured values: PubChem BioAssay (NCI)
About 83,000 compounds went through this panel and 20% of them were active in at least one assay; those are over-represented in the sample as a whole.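 Method: cells in 96-well plates; compound added at one concentration; 48 h incubation; percent growth measured; values under 10 scored active.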 Active and inactive are the calls of the source.

Experiments:
Assay in all cases: NCI-60 one-dose screen, 48 h (100 = growth as untreated, 0 = no growth, -100 = all killed)
Conditions in all cases: 10 µM unless noted
SK-MEL-2 melanoma = tested on: SK-MEL-2 melanoma
EKVX NSCLC = tested on: EKVX NSCLC
SN12C renal = tested on: SN12C renal
UO-31 renal = tested on: UO-31 renal
TK-10 renal = tested on: TK-10 renal
ACHN renal = tested on: ACHN renal
CAKI-1 renal = tested on: CAKI-1 renal
A498 renal = tested on: A498 renal
CCRF-CEM leukemia = tested on: CCRF-CEM leukemia
MOLT-4 leukemia = tested on: MOLT-4 leukemia
SR leukemia = tested on: SR leukemia
RPMI-8226 leukemia = tested on: RPMI-8226 leukemia
OVCAR-8 ovarian = tested on: OVCAR-8 ovarian
OVCAR-5 ovarian = tested on: OVCAR-5 ovarian
OVCAR-4 ovarian = tested on: OVCAR-4 ovarian
SK-OV-3 ovarian = tested on: SK-OV-3 ovarian
IGROV1 ovarian = tested on: IGROV1 ovarian
OVCAR-3 ovarian = tested on: OVCAR-3 ovarian
HS 578T breast = tested on: HS 578T breast
NCI/ADR-RES ovarian = tested on: NCI/ADR-RES ovarian

Measured: growth

CC1(C)NCCC[C@]2(C)[C@H]3CC(=O)[C@H]4[C@@H]5C[C@](C)(CO)CC[C@]5(C)CC[C@@]4(C)[C@]3(C)CC[C@@H]12
inactive: SK-MEL-2 melanoma 99.5% | EKVX NSCLC 96.9% | SN12C renal 101% | UO-31 renal 95.5% | TK-10 renal 100% | ACHN renal 102% | CAKI-1 renal 81.6% | A498 renal 100% | CCRF-CEM leukemia 93.1% | MOLT-4 leukemia 67% | SR leukemia 82% | RPMI-8226 leukemia 95% | OVCAR-8 ovarian 114% | OVCAR-5 ovarian 98.3% | OVCAR-4 ovarian 92% | SK-OV-3 ovarian 110% | IGROV1 ovarian 98.1% | OVCAR-3 ovarian 89.8% | HS 578T breast 99.4% | NCI/ADR-RES ovarian 105%

CCOC(=O)c1nc2c3ccccc3ccn2c1C(=O)OCC
inactive: SK-MEL-2 melanoma 112% | EKVX NSCLC 76.9% | SN12C renal 95.4% | UO-31 renal 96.4% | TK-10 renal 102% | ACHN renal 99.5% | CAKI-1 renal 94.8% | A498 renal 109% | CCRF-CEM leukemia 96.1% | MOLT-4 leukemia 95.4% | SR leukemia 103% | RPMI-8226 leukemia 96.4% | OVCAR-8 ovarian 111% | OVCAR-5 ovarian 98% | OVCAR-4 ovarian 107% | SK-OV-3 ovarian 109% | OVCAR-3 ovarian 106%

O=C(CCN1CCCC1)c1ccc([N+](=O)[O-])cc1
inactive: SK-MEL-2 melanoma 111% | EKVX NSCLC 97.5% | SN12C renal 106% | UO-31 renal 87.3% | TK-10 renal 101% | ACHN renal 106% | CAKI-1 renal 97.3% | A498 renal 92.9% | CCRF-CEM leukemia 103% | MOLT-4 leukemia 113% | SR leukemia 98% | RPMI-8226 leukemia 92.7% | OVCAR-8 ovarian 101% | OVCAR-5 ovarian 102% | OVCAR-4 ovarian 102% | SK-OV-3 ovarian 101% | IGROV1 ovarian 105% | OVCAR-3 ovarian 104% | HS 578T breast 112% | NCI/ADR-RES ovarian 100%

Cc1ccc(C(=O)/C(=C\c2ccc([N+](=O)[O-])cc2)S(=O)Cc2ccc(Cl)cc2)cc1 (stereo unspecified)
active: SN12C renal -15.6% | UO-31 renal 3.42% | CCRF-CEM leukemia 4.88% | MOLT-4 leukemia 7.82% | SR leukemia 6.07% | RPMI-8226 leukemia -28.1% | IGROV1 ovarian 1.23%
inactive: SK-MEL-2 melanoma 72.7% | EKVX NSCLC 82.4% | TK-10 renal 50.3% | ACHN renal 12.7% | CAKI-1 renal 59.7% | A498 renal 77.6% | OVCAR-8 ovarian 25.6% | OVCAR-5 ovarian 45.8% | OVCAR-4 ovarian 58.9% | SK-OV-3 ovarian 106% | HS 578T breast 36.9% | NCI/ADR-RES ovarian 30.5%

CCOC(=O)c1cc(C(=O)c2ccc(OC)cc2)n2ccc(/C=C/c3cc[n+](CC(=O)c4ccc(OC)cc4)cc3)cc12
inactive: SK-MEL-2 melanoma 100% | EKVX NSCLC 87.8% | SN12C renal 56.2% | UO-31 renal 72.7% | TK-10 renal 91.7% | ACHN renal 70.2% | CAKI-1 renal 81.8% | A498 renal 67.6% | MOLT-4 leukemia 49.8% | RPMI-8226 leukemia 10.4% | OVCAR-8 ovarian 21.1% | OVCAR-5 ovarian 87.1% | OVCAR-4 ovarian 16.1% | SK-OV-3 ovarian 109% | IGROV1 ovarian 63.1% | OVCAR-3 ovarian 60.9% | HS 578T breast 105% | NCI/ADR-RES ovarian 98.1%
active: CCRF-CEM leukemia -22.5% | SR leukemia -29.5%

O=C(/C(=C\c1ccc([N+](=O)[O-])cc1)S(=O)Cc1ccc(F)cc1)c1ccc(F)cc1 (stereo unspecified)
inactive: SK-MEL-2 melanoma 78% | EKVX NSCLC 84.2% | TK-10 renal 25.8% | CAKI-1 renal 44.3% | A498 renal 82.2% | OVCAR-8 ovarian 29.3% | OVCAR-5 ovarian 40.4% | OVCAR-4 ovarian 45% | SK-OV-3 ovarian 103% | OVCAR-3 ovarian 18.1% | HS 578T breast 40.9% | NCI/ADR-RES ovarian 20.7%
active: SN12C renal -43.7% | UO-31 renal -39% | ACHN renal -7.56% | CCRF-CEM leukemia 0.265% | MOLT-4 leukemia 5.93% | SR leukemia 8.47% | RPMI-8226 leukemia -37.6% | IGROV1 ovarian -19.1%

NC(=S)N1N=C(c2ccccc2)CC1c1cn(-c2ccccc2)nc1-c1ccc(OCc2ccccc2)cc1 (stereo unspecified)
inactive: SK-MEL-2 melanoma 90.4% | EKVX NSCLC 78.3% | SN12C renal 93.2% | UO-31 renal 84.7% | TK-10 renal 102% | ACHN renal 100% | CAKI-1 renal 92.7% | A498 renal 94.5% | CCRF-CEM leukemia 103% | MOLT-4 leukemia 98.7% | SR leukemia 109% | RPMI-8226 leukemia 90.9% | OVCAR-8 ovarian 96.4% | OVCAR-5 ovarian 104% | OVCAR-4 ovarian 109% | SK-OV-3 ovarian 112% | IGROV1 ovarian 113% | OVCAR-3 ovarian 110% | HS 578T breast 96.3% | NCI/ADR-RES ovarian 112%

Cc1ccc(C(=O)/C(=C\c2ccc([N+](=O)[O-])cc2)S(=O)Cc2ccc(F)cc2)cc1 (stereo unspecified)
active: SN12C renal -52.1% | UO-31 renal -46.1% | ACHN renal -1.53% | CCRF-CEM leukemia 3.64% | MOLT-4 leukemia 1.47% | SR leukemia 7.86% | RPMI-8226 leukemia -21.3% | IGROV1 ovarian -16.8% | OVCAR-3 ovarian 9.09%
inactive: SK-MEL-2 melanoma 62.3% | EKVX NSCLC 58.5% | TK-10 renal 17.6% | CAKI-1 renal 30.3% | A498 renal 68.7% | OVCAR-8 ovarian 12.5% | OVCAR-5 ovarian 37.3% | OVCAR-4 ovarian 30.6% | SK-OV-3 ovarian 102% | HS 578T breast 21.9% | NCI/ADR-RES ovarian 26.8%
